In the library only some 7.9% were active in any assay of this set; here they are far more common.
MCF10A rereplic – induces DNA re-replication in MCF 10a normal breast cells; MCF 10A DNA re-replication, Hoechst nuclear intensity, 48 h; Potency, µM (series often up to 46.1 µM), hits mostly activators; 2.9% of 350,000 active; AID 624296; also: nearly all actives have a fitted effect of over 50% in size
HT1080 IDH1KD tx – kills HT-1080 cells with IDH1 knockdown. HT-1080 IDH1 knockdown viability, ATP luminescence, 48 h. Potency, µM (highest dose often 46.1 µM), most hits filed as cytotoxic. 2% of 360,000 active. AID 686971
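Using the IDH1-knockdown HT-1080 line run in the same batch and compound series as the NT line, viability after 48 h at 37 °C was determined by CellTiter-Glo luminescence and expressed as % activity.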
HT1080-NT tox – kills 2HG-producing HT-1080-NT fibrosarcoma cells. HT-1080-NT fibrosarcoma viability, CellTiter-Glo ATP luminescence, 48 h. Potency, µM (top dose mostly 46.1 µM), usual class: cytotoxic. 1.6% of 360,000 active;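 also: NT is the 2HG producing partner of a matched IDH1 knockdown line; nearly all actives have a fitted effect of over 55% in size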
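Fibrosarcoma NT cells, 750 per well in 5% FBS RPMI, were exposed to compound for 48 hours. Viability: CellTiter-Glo luminescence.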
KB-V1 MDR tox – kills drug-selected multidrug resistant KB-V1 cells; KB-V1 MDR cells viability, CellTiter-Glo, 72 h; Potency, µM (top dose mostly 46.1 µM), actives largely listed as cytotoxic; 3.4% of 400,000 active; AID 1347076; also: nearly all actives have a fitted effect of over 60% in size
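Luminescent ATP read-out (CellTiter-Glo, 10 min) measures survival of drug-selected KB-V1 MDR cells after 72 h, 37 degrees C compound exposure. Medium: phenol-red-free DMEM, 10% FBS. Values from fitted concentration-response curves.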
SW480 rereplic – inducers of DNA re-replication in SW480 colon cancer cells. SW480 DNA re-replication, Hoechst DNA content imaging, 48 h. Potency, µM (doses to about 46.1 µM), usual class: activators. 1.8% of 340,000 active. AID 624297; also: nearly all actives have a fitted effect of over 55% in size
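250 cells/well; 23 nL cpd via pin tool; 48 hr, 37 C, 5% CO2; Hoechst 40 min; imager read of total nuclear intensity, ex 405/em 500-530 nm.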
KB-3-1 tox – KB-3-1 parental cell cytotoxicity. KB-3-1 viability, CellTiter-Glo ATP luminescence, 72 h. Potency, µM (highest dose often 46.1 µM), usual class: cytotoxic. 1.4% of 400,000 active. AID 1347075; also: nearly all actives have a fitted effect of over 60% in size
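Cytotoxicity in the drug-sensitive parental line KB-3-1 was scored as loss of CellTiter-Glo luminescence following 72 h incubation with compound. Values come from curve fitting of normalized concentration-response data.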
Each line names hits and unclear results; the compound was inactive in the other large screens; ! = not confirmed by another sample. Calls follow the shape of the dose curve; as a rule, active = well fitted curve in the direction sought with a large enough effect; inconclusive = small, poorly fitted or top-dose-only effect, or another doubt; inactive = no such curve, though single readings can be large; an effect the other way counts as inactive or inconclusive.

Cc1ccc(-n2c(-c3ccc(Br)cc3)c[n+]3c2CCc2ccc4cccnc4c2-3)cc1	MCF10A rereplic inconclusive, HT1080 IDH1KD tx 3.98µM, HT1080-NT tox inconclusive, KB-V1 MDR tox inconclusive, KB-3-1 tox 2.59µM
Cc1ccc(Sc2c(C)nn(C(=O)C3CC3)c2C)cc1	none
COc1ccc(S(=O)(=O)N2CCCC2)cc1NC(=O)c1ccccc1	MCF10A rereplic inconclusive, KB-3-1 tox inconclusive
CN1CCN(c2ccccc2/C=N/NC(=O)c2cccnc2)CC1	HT1080-NT tox inconclusive
CCN(CCNC(=O)C1CCN(Cc2nc(-c3cccc(Cl)c3)oc2C)CC1)c1ccccc1	MCF10A rereplic inconclusive, KB-V1 MDR tox 2.6µM, SW480 rereplic inconclusive, KB-3-1 tox inconclusive
O=C(NCc1nnc(SCc2ccc(C(F)(F)F)cc2)n1-c1ccccc1)C12CC3CC(CC(C3)C1)C2	MCF10A rereplic 16µM, KB-V1 MDR tox 16µM, KB-3-1 tox inconclusive
CCCCCCCCNC(=O)/C(C#N)=C/c1ccccc1[N+](=O)[O-]	MCF10A rereplic inconclusive, KB-V1 MDR tox 16µM, KB-3-1 tox inconclusive
O=C(CN(Cc1ccccc1)S(=O)(=O)c1ccccc1)N/N=C/c1ccc([N+](=O)[O-])cc1	KB-V1 MDR tox 2.06µM, SW480 rereplic inconclusive
Cc1cccnc1NC(=O)c1c(O)c2ccccc2n(C)c1=O	MCF10A rereplic inconclusive, HT1080-NT tox inconclusive, KB-V1 MDR tox 7.3µM
COc1cc(C2CC(c3cccs3)=NN2C(=O)CCl)ccc1OC(F)F (centres undefined)	MCF10A rereplic 16.4µM, HT1080 IDH1KD tx 2.59µM, HT1080-NT tox 1.64µM, KB-V1 MDR tox 14.6µM, KB-3-1 tox inconclusive
CN(C)CCNc1cccc2sc3ccc(O)cc3c(=O)c12	HT1080 IDH1KD tx 12µM, HT1080-NT tox 9.2µM, KB-V1 MDR tox 23µM, KB-3-1 tox 16µM (no result: MCF10A rereplic, SW480 rereplic)
COc1ccc(C(=O)C=Cc2ccc3c(c2)OCO3)cc1OC	KB-V1 MDR tox inconclusive, KB-3-1 tox inconclusive (no result: MCF10A rereplic, SW480 rereplic)
O=Nc1c(-c2ccccc2)cc2ccccn12	MCF10A rereplic inconclusive
Cc1cccc(Cn2c(C)c(C)c3cc(C(=O)NCCN4CCOCC4)ccc32)c1	HT1080-NT tox inconclusive, SW480 rereplic inconclusive
Cn1nc(C(F)(F)F)c(C(=O)Nc2ccc(F)cc2F)c1Oc1cccc(Cl)c1	KB-V1 MDR tox inconclusive
NC(Cc1ccccc1)c1csc(Nc2nncc3ccccc23)n1 (centres undefined)	HT1080 IDH1KD tx inconclusive, HT1080-NT tox inconclusive, KB-V1 MDR tox 23.1µM, KB-3-1 tox inconclusive (no result: MCF10A rereplic, SW480 rereplic)
COc1cccc(NC(=O)CN(C)C(=O)Cc2n[nH]c(=O)c3ccccc23)c1	none
CCOc1ccc2nc(N/C(N)=N/C(=S)Nc3ccc(OC)cc3)nc(C)c2c1	MCF10A rereplic inconclusive
CC(Sc1nc(-c2ccccc2)c(C#N)c(=O)[nH]1)C(=O)Nc1ccc(F)cc1 (centres undefined)	KB-V1 MDR tox inconclusive (no result: MCF10A rereplic, HT1080 IDH1KD tx, HT1080-NT tox, SW480 rereplic)
Cc1nn2c(CN(C(=O)COc3ccccc3)c3ccccc3)nnc2c2ccccc12	KB-V1 MDR tox 4.61µM, KB-3-1 tox inconclusive
CCC(=O)N1CCc2cc(S(=O)(=O)Nc3ccccc3C)ccc21	MCF10A rereplic inconclusive
CCOC(=O)C1CCCN(C(=O)C2CCN(S(=O)(=O)c3cccs3)CC2)C1 (centres undefined)	KB-3-1 tox 21µM
Cc1ccc(S(=O)(=O)Nc2ccc(NC(=O)Nc3ccc(F)cc3F)cc2)cc1	MCF10A rereplic inconclusive, KB-V1 MDR tox 23.1µM, KB-3-1 tox inconclusive
O=C(N/N=C/c1cn(-c2ccccc2)nc1-c1cccs1)c1ccc(Cl)cc1	MCF10A rereplic inconclusive, KB-V1 MDR tox 15µM, KB-3-1 tox inconclusive
CCc1sc(-c2cc3ccc(O)cc3oc2=O)nc1-c1ccc(C)cc1	KB-V1 MDR tox inconclusive (no result: MCF10A rereplic, HT1080 IDH1KD tx, HT1080-NT tox, SW480 rereplic)
O=c1oc2cc(O)ccc2cc1-c1nc2c(s1)CCc1ccccc1-2	MCF10A rereplic inconclusive, SW480 rereplic 3.7µM
CCc1nnc(NC(=O)/C=C/c2ccco2)s1	none

Bioassay records from PubChem.
